Results as given in the supplement of paper PMC9694430.

What was measured:
Assay in all cases: thermal shift delta Tm vs DMSO control; higher = stronger stabilization (binding)
Details in all cases: 12.5 µM; protein concentration 2 µM
LOC_OS01G01410-cb001 = tested on: LOC_OS01G01410-cb001
How it was run: (§1)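 Purified, E. coli-expressed rice kinase domain constructs were tested by differential scanning fluorimetry in 96-well plates: 19.5 μl of 2 μM kinase in 100 mM potassium phosphate pH 7.5, 150 mM NaCl, 10% glycerol, 5 × SYPRO Orange, plus compound in DMSO. Fluorescence was read from 25°C to 95°C at 0.05°C/s. Melting temperatures came from Boltzmann fits, and the shift is the triplicate mean relative to protein with DMSO alone.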

LOC_OS01G02750-cb003 = tested on: LOC_OS01G02750-cb003
How it was run: as §1

LOC_OS01G10900-cb004 = tested on: LOC_OS01G10900-cb004
How it was run: as §1

LOC_OS01G13800-cb001 = tested on: LOC_OS01G13800-cb001
How it was run: as §1

LOC_OS01G14860-cb001 = tested on: LOC_OS01G14860-cb001
How it was run: as §1

LOC_OS01G21960-cb002 = tested on: LOC_OS01G21960-cb002
How it was run: as §1

LOC_OS01G39600-cb002 = tested on: LOC_OS01G39600-cb002
How it was run: as §1

LOC_OS01G48390-cb002 = tested on: LOC_OS01G48390-cb002
How it was run: as §1

LOC_OS01G51400-cb002 = tested on: LOC_OS01G51400-cb002
How it was run: as §1

LOC_OS01G52050-cb004 = tested on: T1, LOC_OS01G52050-cb004
T1 sequence (whole entry): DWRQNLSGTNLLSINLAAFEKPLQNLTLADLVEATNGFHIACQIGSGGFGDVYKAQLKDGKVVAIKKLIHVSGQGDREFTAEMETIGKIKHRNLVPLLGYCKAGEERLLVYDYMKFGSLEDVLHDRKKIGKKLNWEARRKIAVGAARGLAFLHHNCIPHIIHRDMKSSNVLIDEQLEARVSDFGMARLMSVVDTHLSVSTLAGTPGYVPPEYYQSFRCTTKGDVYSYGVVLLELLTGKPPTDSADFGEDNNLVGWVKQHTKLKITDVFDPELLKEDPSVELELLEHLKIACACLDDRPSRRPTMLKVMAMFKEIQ
How it was run: as §1

LOC_OS01G57100-cb003 = tested on: LOC_OS01G57100-cb003
How it was run: as §1

LOC_OS01G60330-cb001 = tested on: LOC_OS01G60330-cb001
How it was run: as §1

LOC_OS01G60700-cb002 = tested on: LOC_OS01G60700-cb002
How it was run: as §1

LOC_OS01G63280-cb003 = tested on: LOC_OS01G63280-cb003
How it was run: as §1

LOC_OS01G67340-cb003 = tested on: LOC_OS01G67340-cb003
How it was run: as §1

LOC_OS01G70970-cb002 = tested on: LOC_OS01G70970-cb002
How it was run: as §1

LOC_OS02G07810-cb001 = tested on: LOC_OS02G07810-cb001
How it was run: as §1

LOC_OS02G08530-cb003 = tested on: LOC_OS02G08530-cb003
How it was run: as §1

LOC_OS02G14120-cb001 = tested on: LOC_OS02G14120-cb001
How it was run: as §1

LOC_OS02G17970-cb001 = tested on: LOC_OS02G17970-cb001
How it was run: as §1

Compound | thermal shift delta Tm (LOC_OS01G01410-cb001) | thermal shift delta Tm (LOC_OS01G02750-cb003) | thermal shift delta Tm (LOC_OS01G10900-cb004) | thermal shift delta Tm (LOC_OS01G13800-cb001) | thermal shift delta Tm (LOC_OS01G14860-cb001) | thermal shift delta Tm (LOC_OS01G21960-cb002) | thermal shift delta Tm (LOC_OS01G39600-cb002) | thermal shift delta Tm (LOC_OS01G48390-cb002) | thermal shift delta Tm (LOC_OS01G51400-cb002) | thermal shift delta Tm (LOC_OS01G52050-cb004) | thermal shift delta Tm (LOC_OS01G57100-cb003) | thermal shift delta Tm (LOC_OS01G60330-cb001) | thermal shift delta Tm (LOC_OS01G60700-cb002) | thermal shift delta Tm (LOC_OS01G63280-cb003) | thermal shift delta Tm (LOC_OS01G67340-cb003) | thermal shift delta Tm (LOC_OS01G70970-cb002) | thermal shift delta Tm (LOC_OS02G07810-cb001) | thermal shift delta Tm (LOC_OS02G08530-cb003) | thermal shift delta Tm (LOC_OS02G14120-cb001) | thermal shift delta Tm (LOC_OS02G17970-cb001)
CO[C@H]1CC[C@H](N2C(=O)CNc3ncc(-c4ccc(C(C)(C)O)nc4)nc32)CC1 | 0.1 °C | -0.2 °C | -0.9 °C | 0.15 °C | 0.82 °C | 1.01 °C | -1.7 °C | -0.27 °C | 0.12 °C | -1.81 °C | -0.57 °C | 0.72 °C | 0.21 °C | -0.43 °C | 0.09 °C | -0.05 °C | -0.1 °C | 0.65 °C | -1.04 °C | -0.48 °C
CC1(C)CNc2cc(NC(=O)c3cccnc3NCc3ccncc3)ccc21 [Motesanib Diphosphate (AMG-706)] | 1.13 °C | 0.81 °C | 0.63 °C | 0.38 °C | 0.51 °C | 0.76 °C | -0.19 °C | 0.41 °C | -0.07 °C | -0.22 °C | 1.3 °C | 1.28 °C | 1.09 °C | 8.62 °C | -0.45 °C | 0.75 °C | 0.59 °C | 0.61 °C | -0.17 °C | 0.6 °C
N#Cc1ccc(-c2c(-c3ncn[nH]3)sc(N3CCOCC3)c2C#N)c(F)c1 | 0.3 °C | 0.97 °C | 4.91 °C | 0.46 °C | 0.41 °C | 1.16 °C | 0.28 °C | 0.62 °C | 0.12 °C | 0.29 °C | 0.86 °C | 1.05 °C | 1.22 °C | 0.44 °C | 0.56 °C | 0.2 °C | 0.75 °C | 0.69 °C | 1.41 °C | 1.24 °C
Cc1ccc(NC(=O)c2ccc(CN3CC[C@H](N(C)C)C3)c(C(F)(F)F)c2)cc1Nc1nccc(-c2cncnc2)n1 [Bafetinib (INNO-406)] | 0.65 °C | 0.59 °C | 0.73 °C | 0.04 °C | 0.5 °C | 0.66 °C | -0.18 °C | 1.17 °C | 0.46 °C | 0.61 °C | 1.86 °C | 0.46 °C | 1.32 °C | 0.68 °C | 0.51 °C | 0.51 °C | 0.39 °C | 1.13 °C | 0.81 °C | 0.5 °C
C=CC(=O)Nc1ccc2ncnc(Nc3ccc(OCc4cccc(F)c4)c(Cl)c3)c2c1 | 4.44 °C | 7.88 °C | 3.29 °C | 2.47 °C | 2.59 °C | 3.8 °C | 3.44 °C | 3.63 °C | 0.29 °C | 6.13 °C | 5.43 °C | 8.4 °C | 1.59 °C | 0 °C | 4.19 °C | 3.43 °C | 2.95 °C | 1.07 °C | 2.45 °C | 2.87 °C
CC1Oc2cc(cnc2N)-c2c(nn(C)c2C#N)CN(C)C(=O)c2ccc(F)cc21 (stereo not given) | 0.52 °C | 1.64 °C | 0.21 °C | -0.23 °C | 0.3 °C | -0.18 °C | -0.18 °C | 2.07 °C | 0.44 °C | 0.41 °C | 3.37 °C | 0.4 °C | 0.4 °C | 0.16 °C | 0.4 °C | 0.35 °C | -0.27 °C | 2.75 °C | 6.77 °C | 0.31 °C
CS(=O)(=O)c1ccc(-c2cnc(N)c(C(=O)Nc3ccccc3)n2)cc1 | 1.64 °C | 0.51 °C | 0.6 °C | 0 °C | 5.11 °C | 1.15 °C | 1.65 °C | 0.08 °C | 0.3 °C | 0.77 °C | 0.59 °C | 1.29 °C | 0.17 °C | 0.26 °C | 0.52 °C | 1.04 °C | 0.54 °C | 0.71 °C | -0.32 °C | -0.36 °C
C1=N/C2=N/c3ccc(OCCN4CCCC4)c(c3)COC/C=C/COCc3cccc(c3)C(=C1)N2 [Pacritinib (SB1518)] | 2.82 °C | 2.89 °C | 2.75 °C | -0.21 °C | 4.13 °C | 2.75 °C | 4.09 °C | 2.71 °C | 0.34 °C | 8.62 °C | 1.85 °C | 6.01 °C | 0.7 °C | 2.88 °C | 1.79 °C | 2.62 °C | 0.11 °C | 4.85 °C | 11.4 °C | 0.42 °C
N#CC1(c2ccc(NC(=O)c3cccnc3NCc3ccncc3)cc2)CCCC1 [Apatinib] | 1.1 °C | 0.48 °C | 0.27 °C | 0.11 °C | 0.52 °C | 0.5 °C | 0.01 °C | 0.55 °C | 0.33 °C | 0.12 °C | 1.62 °C | 0.33 °C | 0.74 °C | 5.6 °C | 0.6 °C | 0.01 °C | 1.02 °C | 0.96 °C | 0.6 °C | -0.16 °C
Cn1c(=O)c(F)c(Nc2ccc(I)cc2F)c2c(=O)n(C[C@@H](O)CO)cnc21 | 0.56 °C | -0.22 °C | 0.49 °C | 0.43 °C | 0.33 °C | 0.97 °C | 0.25 °C | 0.55 °C | 0.57 °C | 0.27 °C | 3.09 °C | 1.03 °C | 1.02 °C | 0.11 °C | 0.29 °C | 0.22 °C | 1.5 °C | 0.9 °C | 0.98 °C | 1.05 °C
Cn1cc(-c2ccc3nnc(C(F)(F)c4ccc5ncccc5c4)n3n2)cn1 | 1.27 °C | -0.24 °C | 5.11 °C | 0.46 °C | 0.28 °C | 1.41 °C | 1.09 °C | 0.82 °C | 0.35 °C | 1.02 °C | 1.42 °C | 1.1 °C | 1.32 °C | 0.31 °C | -0.37 °C | 0.13 °C | 0.91 °C | 1.21 °C | 2.28 °C | 0.51 °C
CO[C@@H](C(=O)N1Cc2[nH]nc(NC(=O)c3ccc(N4CCN(C)CC4)cc3)c2C1)c1ccccc1 | 3 °C | 1.69 °C | 6.13 °C | -0.31 °C | 0.54 °C | 0.38 °C | 1.14 °C | 3.55 °C | 0.01 °C | 0.36 °C | 0.28 °C | 1.12 °C | 0.4 °C | 0.57 °C | -0.26 °C | 1.38 °C | 0.65 °C | 0.25 °C | 9.66 °C | 0.37 °C
